Data published in PubChem BioAssay AID720488 (Milwaukee Institute for Drug Discovery, 2013).
Where “and” joins values, the source holds several entries; their conditions need not be identical. Equal values may be shown once. Screen size: about 16,000 compounds; about 960 (6%) were called active. The list comes from a sample in which actives are over-represented; it also holds similar structures and randomly drawn compounds. A number with no mark means an inactive call.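 Rule for the calls: active = compound fluorescence over control fluorescence at most 0.8, a quencher, or at least a set upper limit, an enhancer; inactive = ratio between 0.8 and the set upper limit.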

experiment: fluorescence interference in NS3h DNA assay – biochemical, ChemBridge library, Cy5 readout, artefact control for HCV NS3 helicase inhibitor project (AID 720488); details: Cy5-dT15 DNA with NS3h, at 100 µM, actives lie on both sides, signal over control mean, under 1 quenches

Compared with `O=C1C2C3C=CC(C3=C(c3ccccc3)c3ccccc3)C2C(=O)N1c1cccc(C(F)(F)F)c1` (stereo unspecified), `O=C(Nc1ccc(Cl)cc1C(O)c1ccccc1)c1cnn2c1NC(c1ccccc1)CC2C(F)(F)F` (stereo unspecified) is lower in fluorescence interference ratio: 1.02 for the first, 0.956 for the second.

Going from `CCOc1ccc(C(=O)Nc2ccc(Cl)c(-c3nc4ncccc4o3)c2)cc1Cl` to `Cc1cccc(C(=O)Nc2cccc(NC(=O)COc3ccccc3Cl)c2)c1`, the fluorescence interference ratio falls from 1.17 to 0.946.

Going from `Cc1cccc(N=C2NC(=O)CS2)c1C` to `O=C1NC(=Nc2cccc(O)c2)S/C1=C\c1cccc(O)c1`, the fluorescence interference ratio falls from 1 to 0.898.

Compared with `COC(=O)C1=C(O)/C(=C\c2ccccc2C(F)(F)F)N=C1C`, `COC(=O)c1ccccc1NC(=O)c1cncc(Br)c1` is higher in fluorescence interference ratio: 0.891 for the first, 0.974 for the second.

Compared with `CCOC(=O)c1[nH]c(=O)[nH]c1CSc1nccn1C`, `CCOC(=O)NCc1ccc(N(C)C)cc1` is lower in fluorescence interference ratio: 1.03 for the first, 0.963 for the second.

Compared with `Cc1cc(/C=N\O)c(C)n1-c1ccc(F)cc1`, `CCOC(=O)c1ccc(-n2c(C)cc(/C=N\n3cnnc3)c2C)cc1` is higher in fluorescence interference ratio: 0.964 for the first, 1.03 for the second.

First: Cc1ccc(NC(=O)c2cccc(C(=O)Nc3ccc(C)cc3)n2)cc1
Second: CC(=O)c1ccc(NC(=O)c2c(Cl)cccc2Cl)cc1
The fluorescence interference ratio of the first is lower: 0.981 for the first, 1.03 for the second.

First: Cc1cc(Br)cc(C)c1NC(=O)c1cc2ccccc2o1
Second: COc1ccc(Br)cc1C(=O)Nc1cccc(-c2nc3ccccc3[nH]2)c1
The fluorescence interference ratio of the first is lower: 0.937 for the first, 0.978 for the second.

Compared with `Cc1ccccc1CC1S/C(=N/N=C\c2ccc(N(C)C)cc2)NC1=O` (stereo unspecified), `CCN(CC)c1ccc(N2C(=O)/C(=C/c3ccc4c(c3)OCO4)SC2=S)cc1` is higher in fluorescence interference ratio: 0.981 for the first, 1.12 for the second.

Compared with `Cc1cccc(NS(=O)(=O)c2ccc([N+](=O)[O-])cc2)n1`, `O=[N+]([O-])c1cccc(S(=O)(=O)NCc2ccccn2)c1` is higher in fluorescence interference ratio: 0.931 for the first, 1.05 for the second.

Compared with `COc1ccc(C2=CC=C(c3ccc(OC)cc3)C2)cc1`, `COc1ccc(C2=NN(C(C)=O)C(c3ccccc3)C2)cc1` (stereo unspecified) is higher in fluorescence interference ratio: 0.865 for the first, 1.05 for the second.

Going from `CCCCOCP(=O)(c1ccccc1)c1ccccc1` to `CN(C(=O)COc1ccc2ccccc2c1)c1ccccc1`, the fluorescence interference ratio falls from 1.1 to 1.02.

Going from `CCOC(=O)C(C#N)C(=S)Nc1ccccc1` (stereo unspecified) to `COC(=O)C1CC(OCc2ccccc2)C1` (stereo unspecified), the fluorescence interference ratio falls from 1.02 to 0.97.

Going from `Cn1cnc2c1c(=O)n(Cc1ccc(F)cc1)c(=O)n2C` to `Cc1cc(C)cc(N2C(=O)NC(=O)/C(=C\c3ccc(F)cc3)C2=O)c1`, the fluorescence interference ratio falls from 1.12 to 1.02.

Compared with `COc1ccc(C(=O)COc2cc3c(C(=O)OC(C)C)c(C)oc3cc2Br)cc1`, `CCOC(=O)c1ccc(NC(=O)c2cc(OCC)cc(OCC)c2)cc1` is higher in fluorescence interference ratio: 1 for the first, 1.01 for the second.

Compared with `COc1ccc(N=Cc2sccc2C)c([N+](=O)[O-])c1`, `COc1ccc(N2C(=O)C3C4C=CC(C4=C(C)C)C3C2=O)c([N+](=O)[O-])c1` (stereo unspecified) is lower in fluorescence interference ratio: 1.02 for the first, 0.887 for the second.

Going from `CC1(C(=O)Nc2ccccc2Cl)CC2c3ccccc3C1c1ccccc12` (stereo unspecified) to `S=C(Nc1ccccc1)Nc1ccccc1NC(=S)Nc1ccccc1`, the fluorescence interference ratio rises from 0.972 to 1.03.

Compared with `C=CCOC(=O)C1=C(C)NC(C)=C(C(=O)OCC=C)C1c1cccs1`, `CCOC(=O)C1=C(C)N=c2s/c(=C/c3ccc(C(=O)OC)cc3)c(=O)n2C1c1ccc(OC(C)=O)cc1` (stereo unspecified) is higher in fluorescence interference ratio: 0.9 for the first, 1.07 for the second.

First: O=C(Nc1ccc(Cl)c(Cl)c1)Nc1nnc(-c2ccc(Br)cc2)s1
Second: O=C(CSc1nnc(-c2ccc(Br)cc2)o1)OCc1ccccc1
The fluorescence interference ratio of the first is higher: 1.03 for the first, 0.95 for the second.

First: C/C(=N/NS(=O)(=O)c1ccccc1)c1cccc(Br)c1
Second: NC(=NS(=O)(=O)c1ccccc1)c1ccc(Cl)cc1
The fluorescence interference ratio of the first is lower: 1.04 for the first, 1.06 for the second.

Compared with `Cc1ccc(/C=C/C(=O)Nc2cccc([N+](=O)[O-])c2)o1`, `Cc1cccc(NC(=O)/C=C/c2ccc(F)cc2)c1` is higher in fluorescence interference ratio: 0.895 for the first, 0.934 for the second.

Going from `CCNC(=O)NC1C(NC(=O)NCC)N(C)C(=O)N1C` (stereo unspecified) to `CCc1ccccc1NC(=O)C(=O)NCc1ccco1`, the fluorescence interference ratio rises from 0.995 to 1.09.

Compared with `C=CCN1C(=O)/C(=C/c2ccccc2OCc2ccc([N+](=O)[O-])cc2)SC1=S`, `O=C(CCN1C(=O)/C(=C/c2ccccc2)SC1=S)Nc1cccc(Cl)c1` is lower in fluorescence interference ratio: 1.07 for the first, 1.04 for the second.

Going from `O=C(NCCCN1CCOCC1)C(=O)Nc1ccc(F)cc1` to `CCOC(=O)c1ccc(NC(=O)C(=O)NCc2ccc(C)cc2)cc1`, the fluorescence interference ratio falls from 1.06 to 1.

Going from `O=C(NCc1cccs1)c1cc2n(n1)C(C(F)(F)F)CC(c1ccc(Cl)c(Cl)c1)N2` (stereo unspecified) to `O=C(Nc1c(F)cc(F)cc1Br)c1cc2n(n1)C(C(F)(F)F)CC(c1ccc(Cl)cc1)N2` (stereo unspecified), the fluorescence interference ratio falls from 1.05 to 1.04.

Compared with `COc1ccc(NC(=O)C(=O)NCc2ccccn2)c(OC)c1`, `COC(=O)c1cc(NC(=O)COc2ccc([N+](=O)[O-])cc2)cc(C(=O)OC)c1` is higher in fluorescence interference ratio: 1.03 for the first, 1.05 for the second.

Compared with `O=C1C2C3C=CC(C3)C2C(=O)N1/N=C\c1cccc(I)c1` (stereo unspecified), `CCN1C(=O)C(=Cc2ccc(O)cc2)C(=O)NC1=S` is higher in fluorescence interference ratio: 0.959 for the first, 1.02 for the second.

Compared with `O=C(NC(=S)Nc1ccc([N+](=O)[O-])cc1O)c1ccc(Br)cc1`, `CCC(C)c1ccc(NC(=O)c2ccc([N+](=O)[O-])cc2)cc1` (stereo unspecified) is higher in fluorescence interference ratio: 0.952 for the first, 1.06 for the second.

Going from `Cc1ccc(OCC(=O)Nc2cc([N+](=O)[O-])ccc2Cl)cc1` to `NS(=O)(=O)c1ccc(CNC(=O)c2ccc(Cl)cc2[N+](=O)[O-])cc1`, the fluorescence interference ratio falls from 1.03 to 0.985.

First: Cc1cc(C(=O)Nc2ccccc2C(=O)O)ccc1NC(=O)CC(C)C
Second: O=C(CSc1ncc(-c2ccccc2)[nH]1)Nc1ccc(Br)cc1
The fluorescence interference ratio of the first is higher: 1.04 for the first, 0.959 for the second.

Going from `C=C(C)Cn1c(-c2ccc([N+](=O)[O-])cc2)n[nH]c1=S` to `CCOc1ccc(-n2c(O)c(C=C3C=CC=N3)c(=O)[nH]c2=O)cc1`, the fluorescence interference ratio falls from 1.03 to 0.942.

Compared with `O=C1OC(c2ccc(F)cc2)=N/C1=C\c1ccc2c(c1)OCO2`, `CCc1ccc(N2C(=O)/C(=C/c3cc(C)n(-c4cccnc4)c3C)C(=O)NC2=S)cc1` is higher in fluorescence interference ratio: 1.09 for the first, 1.1 for the second.

First: COc1ccc(C2CC(C(F)(F)F)n3nc(C(=O)N4CCN(c5ccc(F)cc5)CC4)c(Cl)c3N2)cc1 (stereo unspecified)
Second: O=C(Nc1ccc(OC(F)(F)F)cc1)c1nn2c(c1Br)NC(c1cccs1)CC2C(F)(F)F (stereo unspecified)
The fluorescence interference ratio of the first is lower: 0.951 for the first, 1 for the second.

Going from `N#Cc1c(SCC(=O)c2ccc(Cl)cc2)nc2c(c1-c1ccco1)CCCC2` to `COc1ccc(Cl)cc1C(=O)N1CCN(c2cccc(Cl)c2)CC1`, the fluorescence interference ratio falls from 0.953 to 0.934.

Compared with `O=C(Nc1ccc(Oc2ccccc2)cc1)c1ccco1`, `O=C(COC(=O)C1CCCN1C(=O)OCc1ccccc1)c1ccc(-c2ccccc2)cc1` (stereo unspecified) is higher in fluorescence interference ratio: 0.978 for the first, 1.04 for the second.

Going from `CNC(=O)C1CC(=O)N(c2ccc(F)cc2)C1` (stereo unspecified) to `COc1ccc(Br)cc1C(=O)Nc1ccc(F)c([N+](=O)[O-])c1`, the fluorescence interference ratio falls from 1.11 to 0.959.

First: COc1ccc2[nH]cc(CCNC=O)c2c1
Second: O=C(/C=C\c1ccccc1)Nc1ccc(Br)cn1
The fluorescence interference ratio of the first is higher: 1.01 for the first, 0.948 for the second.

Going from `CSc1ccc(C=Nc2ccc(C#N)cc2)cc1` to `CP(=O)(c1ccc(C(N)=O)cc1)c1ccc(C(N)=O)cc1`, the fluorescence interference ratio falls from 1.07 to 1.06.

Work on `CC(C)(C)NC(=O)CN(c1cccc(C(F)(F)F)c1)S(C)(=O)=O` yielded a fluorescence interference ratio of 1.05.

With `CC(=O)c1cccc(N2C(=O)C3C4C=CC(C5CC45)C3C2=O)c1` (stereo unspecified) the fluorescence interference ratio was 0.66 (active).
In the case of `Cc1cccc(N=C2NC(=O)/C(=C\c3ccc([N+](=O)[O-])cc3)S2)c1C`, the fluorescence interference ratio is reported as 0.748 (active).
In the case of `O=C(Nc1ccncc1)c1cc2ccccc2o1`, the fluorescence interference ratio is reported as 0.446 (active).
With `CCOCCOCCC(C(=O)O)P(=O)(c1ccccc1)c1ccccc1` (stereo unspecified) the fluorescence interference ratio was 0.631 (active).
In the case of `COc1ccc(N2C(=O)C=CC2=O)c([N+](=O)[O-])c1`, the fluorescence interference ratio is reported as 0.622 (active).
For `C=CCN1C(=O)/C(=C\c2cc(Cl)c(O)c(Cl)c2)SC1=S`, the fluorescence interference ratio was 0.772 (active).
For `O=C(Nc1cc([N+](=O)[O-])ccc1O)c1ccc(C(=O)Nc2cc([N+](=O)[O-])ccc2O)cc1`, the fluorescence interference ratio was 1.24 (active).
For `CC(C)COc1ccc(C(=O)Nc2cc([N+](=O)[O-])ccc2Cl)cc1`, the fluorescence interference ratio was 0.656 (active).
For `COc1ccc(C2CC(c3ccc([N+](=O)[O-])cc3)=NN2)cc1` (stereo unspecified), the fluorescence interference ratio was 0.645 (active).
With `N#Cc1c(N)nc2sc(C(=O)Nc3ccccc3)c(N)c2c1-c1ccco1` the fluorescence interference ratio was 1.21 (active).
In the case of `O=C1c2ccccc2C(=O)c2c1cccc2N1CCN(CCO)CC1`, the fluorescence interference ratio is reported as 1.22 (active).
With `CCc1ccccc1NC(=O)/C(=C/c1ccccc1)c1ccccc1` the fluorescence interference ratio was 0.606 (active).
With `CCOC(=O)c1ccc(NC(=O)c2ccccc2OC)cc1` the fluorescence interference ratio was 0.661 (active).
In the case of `COc1cc(NC(=O)c2cnn3c2NC(c2cccs2)CC3C(F)(F)F)c(OC)cc1Cl` (stereo unspecified), the fluorescence interference ratio is reported as 0.659 (active).
With `COc1ccc(NC(=O)c2cccc(Cl)c2Cl)cc1OC` the fluorescence interference ratio was 0.784 (active).
In the case of `CCOc1cc(/C=C(\C#N)c2nc3ncc(Br)cc3[nH]2)ccc1O`, the fluorescence interference ratio is reported as 0.791 (active).
In the case of `CCn1c(-c2ccc(OC)cc2)n[nH]c1=S`, the fluorescence interference ratio is reported as 1 and 1.01.
With `CCN(CC)c1ccc(C=C2C(=O)N(C)C(=O)N(C)C2=O)c(O)c1` the fluorescence interference ratio was 2.02 (active).
With `CCN(CC)c1ccc(/C=C2\C(=O)NC(=O)N(C)C2=O)cc1` the fluorescence interference ratio was 1.29 (active).
